Growth data for 13 compounds are collected here from PubChem BioAssay (NCI).

Holding throughout (test): NCI-60 one-dose screen, 48 h (100 = growth as untreated, 0 = no growth, -100 = all killed)
Common to all, as to details: 10 µM unless noted

The subject of assay [1] is DU-145 prostate.
Assay [2] relates to K-562 leukemia.
Assay [3] concerns MALME-3M melanoma.
Assay [4] relates to MDA-MB-231 breast.
Assay [5] relates to RXF 393 renal.
Assay [6] concerns SF-268 CNS.
In assay [7] the test system is SF-295 CNS.
The subject of assay [8] is SF-539 CNS.
The test system of assay [9] is UACC-257 melanoma.
The test system of assay [10] is M14 melanoma.

This is part of a sample that, as a whole, favours compounds with a hit. Of some 83,000 tested, about 20% had one in any assay.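 Treatment: one concentration, 48 hours, 96-well format. Scoring: percent growth, with anything below 10 considered active.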 Values without a mark were called inactive. Active and inactive are the calls of the source.

As for `N#Cc1cccc(-c2ccc3c(c2)NC(=O)/C3=C\c2ccc[nH]2)c1`, the growth in assay [1] is 92.8%; in [2], 18.8%; in [3] it was 51.6%; in assay [4], 33.5%; in assay [5], 73.3%; in assay [6], 95.6%. For the same compound, the growth is 78.7% in assay [7], 71.8% in [8], 67.6% in assay [9] and 56.4% in assay [10].
For `COc1ccc2c(c1)C(=O)CC(c1ccccc1OC)O2` (stereo not given), the growth in [1] was 103%; in [2] it was 101%; in [3], 102%; in assay [4], 86.8%; in assay [5], 106%; in assay [6] it was 96.6%. The growth in [7] is 101%; in [8] it was 96.6%; in assay [9], 101%; in [10] it was 106%.
As for `O=C(CCN1CCCC1)Nc1ccc2c(Nc3ccc(F)cc3)c3ccccc3nc2c1`, the growth in assay [1] was -46% (active); in [2] it was 0.179% (active); in assay [3], -90.1% (active); in assay [4] it was -17.2% (active); in assay [5] it was 7.89% (active); in [6] it was 16.3%. Moreover, the growth is 15.2% in assay [7], -74.5% (active) in assay [8], -57.1% (active) in assay [9] and -80.7% (active) in assay [10].
Take `O=C1Nc2cc(-c3ccc(NS(=O)(=O)c4ccccc4)cc3)ccc2/C1=C/c1ccc[nH]1`: the growth in [1] was 31.8%; in assay [2] it was 61%; in assay [3], 85.5%; in [4] it was 62.9%; in assay [5], 104%; in assay [6], 92.1%. For the same compound, the growth is 98.7% in [7], 76.2% in assay [8], 110% in assay [9] and 90.1% in assay [10].
In the case of `COc1ccc(C(C)=O)c(OC)c1`, the growth in assay [1] is 113%; in assay [2], 118%; in [3] it was 110%; in [4] it was 102%; in assay [5] it was 117%; in assay [6], 111%. Besides, the growth is 110% in assay [7], 103% in [8], 97.8% in assay [9] and 108% in [10].
`CCCCCCCCO/N=C\c1c2c(O)c3c(O)c(C)c4c(c3c1O)C(=O)C(C)(O/C=C\C(OC)C(C)C(OC(C)=O)C(C)C(O)C(C)C(O)C(C)/C=C\C=C(\C)C(=O)N2)O4` (stereo not given): the growth in assay [1] was 32.9%; in [2], 16.7%; in assay [3] it was 40.7%; in [4] it was 12.7%; in [5], 38.7%; in [6], 43.1%. Also, the growth in [7] was 4.44% (active); in assay [8], 42.9%; in assay [9] it was 8.62% (active); in assay [10] it was 27%.
On to `COc1cc(/C(C)=C(\c2ccc(Cl)cc2)c2ccc(OCCN3CCCC3)cc2)ccc1F`, for which the growth in assay [1] is 69.4%; in [2] it was 3.65% (active); in assay [3] it was -2.59% (active); in assay [4], 56.4%; in [5], 69.3%; in assay [6], 76.6%. Besides, the growth was 75.2% in [7], 73.3% in assay [8], 3.02% (active) in assay [9] and 18.2% in [10].
Consider `CN(C)c1ccc(C2C(C#N)=C(/N=C/c3ccccc3)Oc3c2ccc2ccccc32)cc1` (stereo not given), for which the growth in assay [1] was 87.8%; in assay [2], 17.1%; in assay [3], 77.8%; in assay [4], 58.1%; in assay [5], 75.9%; in assay [6], 66.5%. In addition, the growth is 49.5% in assay [7], 68.6% in [8], 82.7% in assay [9] and 59.4% in [10].
Consider `COc1ccc(C(=O)c2cc(C)c(OC)c(C)c2)c(OC)c1NC(C)=O`, for which the growth in [1] is 4.21% (active); in assay [2], 15.5%; in [3], 58.5%; in assay [4], 20.9%; in assay [5], 10.8%; in assay [6], 37.9%. In addition, the growth was 13% in assay [7], -13.7% (active) in [8], 66.1% in assay [9] and -8.33% (active) in assay [10].
With `N#C/C(=C\c1ccc(Cl)cc1)n1nnc2cc(F)c(F)cc21`, the growth in assay [1] was 14%; in assay [2], 11.5%; in [3] it was 14.8%; in [4] it was 11.9%; in assay [5], -18.6% (active); in [6] it was 35.7%. Also, the growth was 86% in [7], 3.56% (active) in assay [8], 27.7% in [9] and 11.1% in assay [10].
In the case of `CNC(=O)c1cncc(Cn2nc(C)c(NC(=O)c3ccc(COc4ccc(C(F)(F)F)cc4C)cc3)c2C)c1`, the growth in assay [1] is 67%; in assay [2], 37%; in assay [3] it was 73.8%; in assay [4] it was 78.2%; in assay [5], 83.7%; in [6], 70.8%. For the same compound, the growth in assay [7] is 40.4%; in [8], 80.7%; in [9], 18.4%; in assay [10], 73.3%.
For the compound `COc1cc2c(-c3cc4c(cc3CNCCc3ccc5c(c3)OCO5)OCO4)cccc2c(OC)c1O`, the growth was 95.8% in [1]; 20% in assay [2]; 103% in assay [3]; 69.4% in [4]; 74.9% in assay [5]; 68% in assay [6]. Also, the growth in assay [7] is 92.2%; in assay [8], 88.4%; in assay [9], 96.1%; in [10] it was 84.4%.
Consider `Cc1cccc(NC(=O)Nc2ccc(-c3ccc4c(c3)NC(=O)/C4=C\c3ccc[nH]3)cc2)c1`, for which the growth in [1] was 96.4%; in [2], 82.8%; in assay [3], 105%; in [4], 93%; in [5], 102%; in [6], 95.2%. Further, the growth in assay [7] was 66.1%; in assay [8], 62.7%; in [9], 102%; in [10] it was 84.9%.
